HGIII-sPLA2 inh = Inhibits HGIII-sPLA2 liposome hydrolysis, primary screen. inhibition, % at 12.2 µM. QFRET BODIPY PC-A2 liposome hydrolysis, fluorescence. 370,000 tested, 0.56% active;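 active means inhibition above mean plus 3 SD of compounds lying within the high and low control bounds, cut at about 19% in these data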;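 further: 0% = median of test compound wells and 100% = no enzyme DMSO wells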
A3A deaminase = blocks human APOBEC3A ssDNA deamination; recombinant A3A, FAM/TAMRA ssDNA deamination fluorescence; inhibition, % at 20 µM; 330,000 tested, 0.41% active;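 active means at least 40% inhibition at 20 µM here, with at most 30% in a related deaminase screen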;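 further: plate controls were A3A with DMSO for no effect and wells lacking A3A enzyme for full effect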
Target sequence (P31941 whole entry, looked up): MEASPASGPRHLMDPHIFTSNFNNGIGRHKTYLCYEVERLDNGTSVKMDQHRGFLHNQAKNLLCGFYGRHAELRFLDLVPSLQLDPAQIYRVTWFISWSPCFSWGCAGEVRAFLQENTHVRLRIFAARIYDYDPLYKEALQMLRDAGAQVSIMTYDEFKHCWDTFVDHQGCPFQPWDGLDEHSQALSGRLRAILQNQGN
NALP1 yeast inh = NALP1 inhibition | S. cerevisiae NALP1/ASC/caspase-1 growth, X-gal OD620, 72 h | inhibition, % at 10 µM | 280,000 tested, 0.61% active; in the data active means inhibition mostly above about 24%, no sharp cut-off; inactive means mostly below about 32%
Fh CTSL1 inh = blocks F. hepatica cathepsin L1 in PFM18AAP counter-screen. recombinant F. hepatica cathepsin L1, Z-Leu-Arg-MCA fluorescence. inhibition, % at 5.96 µM. 300,000 tested, 0.49% active;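 active means inhibition above the mean of all tested compounds plus 3 SD, set per screening campaign, cut at about 17% in these data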;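 further: 0% = plate median of test compound wells and 100% = 1 µM Z-Phe-Ala-diazomethylketone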
A3G deaminase = inhibitors of human APOBEC3G DNA deaminase; Q9HC16; recombinant A3G, ssDNA deamination FAM/TAMRA fluorescence; inhibition, % at 20 µM; 330,000 tested, 0.28% active; AID 493012;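 active means inhibition of at least 40% at 20 µM, with no more than 30% in the related APOBEC3A deaminase screen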;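 further: plate controls were DMSO wells with A3G for no effect and wells lacking A3G enzyme for full effect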
Target sequence (Q9HC16 whole entry, looked up): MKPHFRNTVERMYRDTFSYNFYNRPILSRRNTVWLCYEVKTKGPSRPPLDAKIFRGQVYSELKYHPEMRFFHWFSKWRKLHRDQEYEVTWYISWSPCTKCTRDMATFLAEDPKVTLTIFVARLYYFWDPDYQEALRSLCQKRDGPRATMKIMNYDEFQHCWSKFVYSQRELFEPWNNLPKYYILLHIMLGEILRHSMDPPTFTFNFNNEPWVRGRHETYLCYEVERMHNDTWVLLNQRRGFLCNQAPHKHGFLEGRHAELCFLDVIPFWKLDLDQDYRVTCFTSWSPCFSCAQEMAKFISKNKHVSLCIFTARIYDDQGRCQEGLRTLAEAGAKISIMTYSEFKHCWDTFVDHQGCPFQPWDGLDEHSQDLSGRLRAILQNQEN
Numbers without * were called inactive; . = no result shown; ! = a repeat was not active. Shown are actives, neighbours in structure and some others; about 2% of the full set was active somewhere.

SMILES	HGIII-sPLA2 inh	A3A deaminase	NALP1 yeast inh	Fh CTSL1 inh	A3G deaminase
COc1cccc(/C=N/NC(N)=S)c1OCc1cccc(Cl)c1	4	0	-8	17*	-1
Oc1oc(-c2ccccc2)nc1C=Nc1cccc2ccccc12	-10	-3	45	0	-4
Clc1cccc(-c2nnc3sc(-c4ccc5c(c4)OCO5)nn23)c1	.	.	-3	.	.
Cc1ccc2nc(N(CCCN(C)C)C(=O)c3ccc4c(c3)CCCC4)sc2c1	-10	-1	52*	3	-3
O=C(CN1C(=O)CCSc2ccccc21)Nc1ccc(F)cc1F	9	.	.	.	.
Cc1ccc(-c2nn(-c3ccccc3)cc2NC(=O)CCl)cc1	-3	1	14	82*	-9
COc1ccc(CN2C(=O)CCCC2(C)c2nnnn2-c2ccc3c(c2)OCCO3)cc1 (stereo not given)	-2	.	.	.	.
CC(C)N1CCC2(CC1)N=C(c1ccc3c(c1)OCO3)CC(c1cc(Cl)ccc1O)N2 (stereo not given)	-23	-5	68*	1	-1
O=C1SCCC1NS(=O)(=O)c1ccc([N+](=O)[O-])cc1 (stereo not given)	4	0	-5	21*	3
COC(=O)c1cc(NC(=O)NC2CCCCN(Cc3cccc(Cl)c3)C2=O)cc(C(=O)OC)c1 (stereo not given)	1	.	.	.	.
O=c1c2cc3cc4c(cc3nc2ncn1CCc1ccccc1)OCO4	5	.	.	.	.
O=C(NCCc1nc2ccccc2n1CCOc1ccc2cccnc2c1)C1CCCCC1	-7	.	.	.	.
COc1ccc(NC(=O)C(=O)NNC(=O)c2cccs2)cc1	8	-3	27	19*	-6
Cc1cc2oc(=O)cc(C)c2cc1NC(=O)CCl	6	2	19	79*	2
COc1cc(C)nc(NS(=O)(=O)c2ccccc2Cl)n1	-1	-5	39*	1	-5
CC(=O)c1c(C)[nH]c(C(=O)Nc2ccccc2C)c1C	8	.	.	.	.
C(C#CCCCCCCCCC[n+]1ccccc1)#CCCCCCCCCC[n+]1ccccc1	-12	.	82*	-11	.
Cn1nc(-c2ccccn2)nc2c(=O)n(C)c(=O)nc1-2	4	2	.	114*	7
Cc1cc(C)cc(NC(=O)CSc2nc(CSc3ccc(Cl)cc3)cc(=O)[nH]2)c1	9	0	34*	4	-7
CC1CCCCC1NC(=O)/C=C/c1nc2ccccc2s1 (stereo not given)	5	2	-1	23*	5
CCCCCCSc1cccc(-c2nc3ccc(Cl)cn3c2NCCCC)c1	6	.	.	.	.
O=C(Cc1ccc(Cl)cc1)N/N=C/c1cccc(O)c1	-9	2	-13	18*	-2
CCCC[C@H]1C2CC(OC(=O)Nc3ccc(Br)cc3)C(C2)[C@H]2CCCCN21 (stereo not given in full)	0	.	.	.	.
COc1ccc(N2Cc3cccc(C(=O)N4CCOCC4)c3C2=O)cc1	3	-6	3	-1	-7
OCC(CO)(CO)N=Cc1c(O)ccc2ccccc12	-1	3	-2	0	10
SMILES	HGIII-sPLA2 inh	A3A deaminase	NALP1 yeast inh	Fh CTSL1 inh	A3G deaminase
O=S1(=O)c2ccc(Br)cc2OC[C@@H](Cc2ccccc2)N1Cc1cn(CC2CCCCC2)nn1	18	.	.	.	.
COC(CNC(=O)c1cccc2c1C(=O)N(Cc1cccnc1)C2)OC	-5	2	41*	-1	-2
O=C(Nc1ccc2c(c1)OCO2)NC1CCCCN(Cc2cccc(Cl)c2)C1=O (stereo not given)	6	.	.	.	.
CCOC(=O)C1C(=O)C(C(C)=O)C(=O)CC1CC(C)SCC (stereo not given)	-13	-4	44*	-2	-4
COc1ccc2c(c1)CCCN2C(=O)C1CCCN(S(=O)(=O)c2cccc3cccnc23)C1 (stereo not given)	5	.	.	.	.
Cc1ccc(C(=O)Oc2oc(-c3ccco3)nc2C=Nc2ccc(Cl)cc2)cc1	1	-5	22	21*	-7
COc1ccc(-n2cc(COC(=O)NCCc3ccccc3)nn2)cc1	5	.	.	.	.
O=C(Nc1ccc(Cl)c(Cl)c1)C1CCN(c2nnc(-n3cccc3)s2)CC1	-15	.	.	.	.
COc1cc(C(=O)Nc2ccccn2)cc(OC)c1OC	1	6	3	18*	1
COc1ccc2oc(C(=O)NC(C)c3ccccn3)c(C)c2c1 (stereo not given)	-1	3	.	.	0
CCCN(CCC)c1nc(C#N)nc(N(CCC)CCC)n1	0	-1	1	18*	-1
COc1ccccc1NC(=O)CSc1nnc(CNC(=O)c2ccco2)n1C	2	-2	-6	1	-10
Cc1ccc(NC(=O)Nc2ccc3c(c2)CCC3)cc1	3	7	38*	2	2
CC(=O)Nc1ccc(NC(=O)Cn2nc(C(=O)Nc3ccc(C)cc3)ccc2=O)cc1	-9	-3	9	47*	-6
CCCCNC(=O)C1(C(=O)c2ccc(OC)cc2)CC(c2ccccc2C(F)(F)F)=NO1 (stereo not given)	-4	.	.	.	.
N#Cc1c(N2CCCC(O)C2)nc(N)c2c(N)nc3c(c12)CC(=O)N3C12CC3CC(CC(C3)C1)C2 (stereo not given)	-3	0	7	25*	-3
O=C1CCC[C@H]2C[C@H](NCc3ccc(F)cc3F)CC[C@]23CCCN13	6	.	.	.	.
O=C(Nc1ncccc1O)c1cccc(S(=O)(=O)N2CCc3ccccc32)c1	-23	-1	34*	5	-4
COC[C@H]1CCCN1c1cccc2c1S(=O)(=O)N(C1CC1)CCCO2	-2	.	.	.	.
COC(=O)[C@H]1C[C@@]2(N3CCCC3)c3ccccc3N[C@H]2N1S(C)(=O)=O	0	.	.	.	.
CCOC(=O)C(C(=O)NCC1CCCO1)C1CCCCC1 (stereo not given)	0	-2	6	17*	-2
O=C(NCC(c1ccccc1)c1ccccc1)[C@H](Cc1ccccc1)NC1(C(=O)NC2CCCCC2)CCOCC1	10	.	.	.	.
Cc1ccc2nc(/C(C#N)=C\c3ccc([N+](=O)[O-])o3)[nH]c2c1	-6	-1	52*	-3	-1
CC1=C/C(=N\OS(=O)(=O)c2ccccc2)C(C(C)C)=CC1=O	.	.	102*	10	.
O=[N+]([O-])c1ccc(N/N=C/c2cccnc2)cc1	-1	-5	17	5	1
SMILES	HGIII-sPLA2 inh	A3A deaminase	NALP1 yeast inh	Fh CTSL1 inh	A3G deaminase
CC(NC(=O)CNC(=O)C1CCCCC1)c1cccc(Cl)c1 (stereo not given)	0	3	2	5	2
COc1ccc(CN2CCN(c3ncccn3)CC2)c(C)c1C	-1	-2	-28	3	-4
CN(C)c1ccc(N=Nc2nc3ccccc3n2C)cc1	32*	17	.	-1	14
COc1ccccc1N1C(=O)CC(Sc2n[nH]c(-c3cccc(C)c3)n2)C1=O (stereo not given)	11	-5	73*	0	31
Cc1ccc(C)n1-c1ccc(C(=O)NN)s1	-2	4	4	21*	-9
C/C(=N/NC(=O)c1ccco1)c1ccc(NC(=O)c2ccc(Br)o2)cc1	3	0	6	2	3
c1ccc2cc(Cn3ccc4ccc(-c5ccc6ccn(Cc7ccc8ccccc8c7)c6c5)cc43)ccc2c1	14	.	.	.	.
Nc1nc(-c2ccc3c(c2)CCCC3)c(CC(=O)O)s1	0	-1	37*	.	-5
Cn1c(=O)n(C)c2cc(/C=N/NC(N)=S)ccc21	7	-4	10	33*	-10
